Measurements published in PubChem BioAssay (NCI).
Compounds without any hit were thinned out: in the full panel of roughly 83,000, 20% have a hit.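 Cell lines were cultured in 96-well plates, exposed to a single compound concentration, and assessed for percent growth 48 hours later.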 A number with no mark means an inactive call. Calls of active or inactive are those of the source. The calls were made as follows: active = growth percent below 10; inactive = the rest.

Columns and labels:
Test in all cases: NCI-60 one-dose screen, 48 h (100 = growth as untreated, 0 = no growth, -100 = all killed)
Conditions in all cases: 10 µM unless noted
DU-145 prostate = test system: DU-145 prostate
K-562 leukemia = test system: K-562 leukemia
MALME-3M melanoma = test system: MALME-3M melanoma
MDA-MB-231 breast = test system: MDA-MB-231 breast
RXF 393 renal = test system: RXF 393 renal
SF-268 CNS = test system: SF-268 CNS
SF-295 CNS = test system: SF-295 CNS
SF-539 CNS = test system: SF-539 CNS
UACC-257 melanoma = test system: UACC-257 melanoma
M14 melanoma = test system: M14 melanoma
HCT-15 colon = test system: HCT-15 colon
HT29 colon = test system: HT29 colon
SNB-75 CNS = test system: SNB-75 CNS
SNB-19 CNS = test system: SNB-19 CNS
U251 CNS = test system: U251 CNS
PC-3 prostate = test system: PC-3 prostate
SK-MEL-5 melanoma = test system: SK-MEL-5 melanoma
UACC-62 melanoma = test system: UACC-62 melanoma
LOX IMVI melanoma = test system: LOX IMVI melanoma
SK-MEL-28 melanoma = test system: SK-MEL-28 melanoma

Structure (SMILES) | growth (DU-145 prostate) | growth (K-562 leukemia) | growth (MALME-3M melanoma) | growth (MDA-MB-231 breast) | growth (RXF 393 renal) | growth (SF-268 CNS) | growth (SF-295 CNS) | growth (SF-539 CNS) | growth (UACC-257 melanoma) | growth (M14 melanoma) | growth (HCT-15 colon) | growth (HT29 colon) | growth (SNB-75 CNS) | growth (SNB-19 CNS) | growth (U251 CNS) | growth (PC-3 prostate) | growth (SK-MEL-5 melanoma) | growth (UACC-62 melanoma) | growth (LOX IMVI melanoma) | growth (SK-MEL-28 melanoma)
CCCCCCCCCCCCCCCCCCOc1ccccc1CC(=O)OCCC[N+](C)(C)C | 60.5% | 37.4% | 52.7% | 45.9% | -18.2% (active) | 53.2% | 75.4% | 52.1% | 84.7% | 46.3% | 78.7% | 40% | 40.6% | 34.2% | 24.2% | 36.8% | 43.2% | 54.2% | 36.4% | 66.8%
Cn1c2c(c3ccc(Cl)c(Cl)c31)C(C#N)C1(CCNCC1)NC2=O (stereo not given) | 69.1% | 26.1% | 58.1% | 42.2% | 25.9% | 48.6% | 58.3% | 56.8% | 39.9% | 16.1% | 47.2% | 9.42% (active) | 22.2% | 57.2% | 47.7% | 20.5% | 59.6% | -46.5% (active) | 14.2% | -81.4% (active)
COc1cc(/C=N/Nc2ncc(-c3cc4cc5c(cc4o3)OCO5)s2)cc(OC)c1OC | 48% | 30.1% | 93.8% | 46.5% | 66.3% | 74.9% | 67.1% | 81.7% | 42.2% | 26.3% | 35.7% | 56.2% | 72.4% | 76.1% | 68.1% | 21.5% | 4.87% (active) | 33.7% | 36.1% | 60.7%
N/C(=N\c1nc2ccccc2s1)NC(=O)Nc1cccc(Cl)c1 | 52.4% | 13.9% | 42.6% | 59.4% | 68.6% | 55.9% | 40% | 2.83% (active) | 48.9% | 10.3% | 17.9% | 10.2% | 13.7% | 42.2% | 26.1% | 42.4% | 32.3% | 25.8% | 38.9% | 60.1%
COc1ccc2c(c1)O/C(=C\c1cccc(OCC(=O)Nc3nc4ccccc4s3)c1)C2=O | 28.6% | 5.15% (active) | -43.8% (active) | 74.8% | -29.3% (active) | 24.2% | 99.7% | 97.6% | 106% | 42.9% | 81.5% | 110% | 102% | 83.6% | 70.5% | 35% | 96.7% | 83.9% | -85% (active) | 96.7%
OC(c1cccc(-n2ccc(C(F)(F)F)n2)c1)c1cnccc1NC1CCCCCC1 (stereo not given) | 2.76% (active) | 3.64% (active) | -79% (active) | -76.4% (active) | 14.2% | 64.4% | 81.3% | 61.3% | -17.8% (active) | -75.1% (active) | -39.2% (active) | -0.162% (active) | 64.4% | 71.1% | -42.6% (active) | 41.2% | 33.8% | 32.2% | -91.4% (active) | -65.3% (active)
CC1(C)CC[C@]2(C(=O)N3CCOCC3)CC[C@]3(C)C(=CC[C@@H]4[C@@]5(C)CC[C@H](OC(=O)c6cccnc6)C(C)(C)[C@@H]5CC[C@]43C)[C@@H]2C1 | 60.9% | 36% | 88.6% | 70.4% | 84.3% | 71.1% | 51.2% | 71.5% | 65.5% | 72.8% | 49.4% | 42.3% | 67.7% | 67.5% | 53.2% | 38.9% | 54.3% | 35.7% | 28% | 66.1%
NS(=O)(=O)c1cnccc1Sc1ccncc1S(N)(=O)=O | 102% | 76.3% | 91.1% | 111% | 108% | 107% | 130% | 93% | 111% | 100% | 102% | 113% | 96.6% | 105% | 107% | 94.9% | 105% | 99.4% | 101% | 117%
CCc1c2c(nc3ccc(OC(=O)NCc4ccc(B5OC(C)(C)C(C)(C)O5)cc4)cc13)-c1cc3c(c(=O)n1C2)COC(=O)[C@]3(O)CC | 3.45% (active) | 10.8% | -44.1% (active) | 13% | -61.9% (active) | -5.02% (active) | -0.543% (active) | -47.1% (active) | -44.5% (active) | -16.1% (active) | 10.4% | 25.2% | -22.1% (active) | 1.93% (active) | -33.3% (active) | 14.7% | -87.4% (active) | -80.5% (active) | -71.6% (active) | 3.27% (active)
Cc1cccc(-c2nc(N(C)c3ccc4ncsc4c3)c3ccccc3n2)n1 | 94.1% | 21.6% | 79.5% | 63.6% | 84.3% | 94.1% | 77% | 92.1% | 76.1% | 54.1% | 51.5% | 50.1% | 94% | 77.1% | 82.2% | 45.5% | 22.4% | 50.4% | 77.5% | 72%
COc1cc(C(=O)/C=C/c2c(-c3ccc(F)cc3)nc3sc(C)cn23)cc(OC)c1OC | 39.2% | 7.75% (active) | 6.76% (active) | 38.2% | 44.2% | 40.4% | 32.4% | 57.7% | 21.4% | 32.3% | 35.5% | 41.5% | 50.1% | 66.5% | 32.9% | 10.7% | -88.8% (active) | 23.1% | 25.1% | 12.4%
COc1cc(OC)cc(C2CC(=O)Nc3c2c(C)nn3-c2nc3ccccc3[nH]2)c1 (stereo not given) | 53.3% | 9.41% (active) | 38.3% | 16.5% | -0.824% (active) | 29.3% | -62.9% (active) | 18.4% | 23.9% | 11.8% | 37.2% | 23.5% | -3.14% (active) | 21.9% | 16.8% | 26.4% | -62% (active) | -19.2% (active) | 1.34% (active) | 38.1%
C=CCn1c(C)nc2cc(Nc3nc(N4CCCC4)nc4ccccc34)ccc21 | 73.8% | 1.94% (active) | 122% | 42% | 52.4% | 86.9% | 83.7% | 90.1% | 115% | 89.7% | 79.4% | 5.63% (active) | 83.6% | 107% | 96.6% | 98.7% | 62.4% | 113% | 2.4% (active) | 80.1%
COc1ccc(-c2cc(-c3ccc(Nc4nc(Nc5ccc(Cl)cc5)nc(Nc5ccc(Cl)cc5)n4)cc3)nc(N)c2C#N)cc1 | 37.7% | 30.1% | -70.3% (active) | -30.7% (active) | -32.5% (active) | 59% | 415% | -48.7% (active) | -13.2% (active) | 24.9% | 10.6% | 2.33% (active) | -74.1% (active) | 105% | 10.9% | 4.49% (active) | -67.5% (active) | 42.4% | -75.1% (active) | -47.5% (active)
COc1ccc2c(c1)C(=O)/C(=C/c1ccc(OCC(=O)Nc3nccs3)cc1)O2 | -37.4% (active) | -27.3% (active) | -42.2% (active) | 46.2% | 31.8% | -68.5% (active) | 57.5% | -85% (active) | 84.9% | 37.3% | 76.2% | 3.69% (active) | -90.7% (active) | 78.6% | 4.62% (active) | -62% (active) | 100% | 74.2% | -58.2% (active) | 103%
